SMILES strings stand for the structures. Results filed as inconclusive are left out. Activity calls are given as the source filed them.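 The calls were made as follows, unless noted: active = normalized viability below 100% at a tested concentration; inactive = the rest.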

These results are taken from PubChem BioAssay.

Test [1] is described as follows: viability loss in pontine glioma line – cell-based, SU-DIPG-XVII, MIPE5.0, CellTiter-Glo, qHTS, dose response (AID 1347060; cut-off not given, nearly all actives have AC50 up to about 26 µM;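 as to AC50: cells exposed to compound for 48 hours before viability readout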). To be noted: CellTiter-Glo ATP luminescence. A general note: ATP-based viability assays read luminescence as a measure of living cells.
Test [2] can be described thus: viability loss in pontine glioma line – cell-based, SU-DIPG-XIII, MIPE4.0, CellTiter-Glo, qHTS, dose response (AID 1347061; cut-off not given, nearly all actives have AC50 up to about 37 µM;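 also: cells exposed to compound for 48 hours before readout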). To be noted: CellTiter-Glo ATP luminescence.
A short description of test [3]: viability loss in pontine glioma line – cell-based, JHH-DIPG-1, MIPE4.0, CellTiter-Glo, qHTS, dose response (AID 1347062; cut-off not given, nearly all actives have AC50 up to about 27 µM;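 as to AC50: cells exposed to compound for two days before readout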). To be noted: JHH-DIPG-1 viability, CellTiter-Glo ATP luminescence.
A short description of test [4]: viability loss in pontine glioma line – cell-based, SU-DIPG-IV, MIPE4.0, CellTiter-Glo, qHTS, dose response (AID 1347063; cut-off not given, nearly all actives have AC50 up to about 30 µM;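 also: compound exposure lasted 48 hours before the viability readout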). To be noted: CellTiter-Glo ATP luminescence.
Test [5] is described as follows: viability loss in pontine glioma line – cell-based, SU-DIPG-XXV, MIPE5.0, CellTiter-Glo, qHTS, dose response (AID 1347065; cut-off not given, nearly all actives have AC50 up to about 26 µM;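 also: cells exposed to compound for 48 hours before ATP readout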). To be noted: CellTiter-Glo ATP luminescence.
Test [6] in a line: growth inhibition of DIPG cells – cell-based, MIPE4.0 library, CellTiter-Glo luminescence, qHTS (AID 1347066; cut-off not given, nearly all actives have AC50 up to about 30 µM;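 also: cells exposed to compound for 48 hours before readout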). To be noted: SU-DIPG-VI viability, CellTiter-Glo ATP luminescence.
A short description of test [7]: JHH-DIPG-1 glioma cell viability, MIPE5.0 library, CellTiter-Glo luminescence, qHTS (AID 1347067; cut-off not given, nearly all actives have AC50 up to about 26 µM;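 also: cells exposed to compound for 48 hours before readout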). To be noted: JHH-DIPG-1 glioma viability, CellTiter-Glo ATP luminescence.
Test [8] is described as follows: growth inhibition of DIPG cells – cell-based, MIPE5.0 library, qHTS (AID 1347068; cut-off not given, nearly all actives have IC50 up to about 30 µM;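 as to IC50: cells exposed to compound for 48 hours before viability readout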). To be noted: SU-DIPG-XXV viability. For orientation: Quantitative high-throughput screening tests each substance at several concentrations.
Test [9] in a line: compounds altering HSF1 focus formation in cells – imaging, Selleck Cancer Library (AID 1347162; in the data active = plate-normalised HSF1 focus index below about 0.46). To be noted: human cells, HSF1 nuclear foci imaging, at 10 µM; SSMD: measured here: HSF1 foci SSMD mean; cell count: measured here: cell number; plate-normalised HSF1 focus index: stronger effect = lower value.
Test [10] in a line: drug combination growth inhibition, ovarian cancer – cell-based, oncology-focused library, rucaparib conditional, profiling panel (AID 1508598). To be noted: patient-derived ovarian cancer cells, CellTiter-Glo viability, 144 h, stronger effect = lower value.

For orientation: AC50 means the concentration at which the activity in the assay is half-maximal. Usually IC50 stands for the concentration that inhibits the measured activity by half. Broadly, the viability is a per cent measure of how many cells are alive, often set against a control. Consider `Cc1ccc(C(=O)N(CCCN)[C@@H](c2oc3cc(Cl)ccc3c(=O)c2Cc2ccccc2)C(C)C)cc1`, for which the AC50 in test [1] was 0.0332 µM (active); in test [3], 14.8 µM (active); in test [4] it was 29.6 µM (active); in test [5], 0.0118 µM (active); in test [6], 8.33 µM (active); in test [7] it was 1.66 µM (active). Moreover, in [2], the outcome was inactive. In addition, in test [8], the IC50 is 0.0417 µM (active). For the same compound, the SSMD in test [9] turned out to be 0.849. Moreover, the cell count in test [9] was found to be 6430. Also, the plate-normalised HSF1 focus index in [9] was 1.05 (inactive). Also, the viability in test [10] (at 0.000305 µM, OCI-C5x cells, with rucaparib 10 µM, 100% = cells with rucaparib alone) was 50.8% (active); in test [10] (at 0.000305 µM, OCI-C5x cells, without rucaparib) it was 63.1% (active); in [10] (at 0.000305 µM, OCI-P5x cells, with rucaparib 20 µM, 100% = cells with rucaparib alone), 62% (active); in [10] (at 0.000305 µM, OCI-P5x cells, without rucaparib), 22.5% (active); in test [10] (at 0.00122 µM, OCI-C5x cells, with rucaparib 10 µM, 100% = cells with rucaparib alone), 56.4% (active); in [10] (at 0.00122 µM, OCI-C5x cells, without rucaparib), 61.8% (active). The viability in test [10] (at 0.00122 µM, OCI-P5x cells, with rucaparib 20 µM, 100% = cells with rucaparib alone) was 50.3% (active); in test [10] (at 0.00122 µM, OCI-P5x cells, without rucaparib), 19.3% (active); in [10] (at 0.00488 µM, OCI-C5x cells, with rucaparib 10 µM, 100% = cells with rucaparib alone), 54.9% (active); in test [10] (at 0.00488 µM, OCI-C5x cells, without rucaparib), 63.8% (active); in [10] (at 0.00488 µM, OCI-P5x cells, with rucaparib 20 µM, 100% = cells with rucaparib alone), 58.3% (active); in test [10] (at 0.00488 µM, OCI-P5x cells, without rucaparib), 18.4% (active). Besides, the viability in [10] (at 0.0195 µM, OCI-C5x cells, with rucaparib 10 µM, 100% = cells with rucaparib alone) was 57.6% (active); in [10] (at 0.0195 µM, OCI-C5x cells, without rucaparib) it was 55.3% (active); in test [10] (at 0.0195 µM, OCI-P5x cells, with rucaparib 20 µM, 100% = cells with rucaparib alone), 55.3% (active); in [10] (at 0.0195 µM, OCI-P5x cells, without rucaparib) it was 19.7% (active); in [10] (at 0.0781 µM, OCI-C5x cells, with rucaparib 10 µM, 100% = cells with rucaparib alone), 54.6% (active); in [10] (at 0.0781 µM, OCI-C5x cells, without rucaparib), 50.1% (active). The viability in test [10] (at 0.0781 µM, OCI-P5x cells, with rucaparib 20 µM, 100% = cells with rucaparib alone) is 51.5% (active); in test [10] (at 0.0781 µM, OCI-P5x cells, without rucaparib), 20.3% (active); in [10] (at 0.313 µM, OCI-C5x cells, with rucaparib 10 µM, 100% = cells with rucaparib alone), 54.9% (active); in test [10] (at 0.313 µM, OCI-C5x cells, without rucaparib), 50.6% (active); in [10] (at 0.313 µM, OCI-P5x cells, with rucaparib 20 µM, 100% = cells with rucaparib alone) it was 55.7% (active); in [10] (at 0.313 µM, OCI-P5x cells, without rucaparib), 19.2% (active). Also, the viability was 49.2% (active) in test [10] (at 1.25 µM, OCI-C5x cells, with rucaparib 10 µM, 100% = cells with rucaparib alone); 49% (active) in test [10] (at 1.25 µM, OCI-C5x cells, without rucaparib); 48.4% (active) in test [10] (at 1.25 µM, OCI-P5x cells, with rucaparib 20 µM, 100% = cells with rucaparib alone); 17.8% (active) in test [10] (at 1.25 µM, OCI-P5x cells, without rucaparib); 4.98% (active) in test [10] (at 5 µM, OCI-C5x cells, with rucaparib 10 µM, 100% = cells with rucaparib alone); 4.99% (active) in test [10] (at 5 µM, OCI-C5x cells, without rucaparib). In addition, the viability in test [10] (at 5 µM, OCI-P5x cells, with rucaparib 20 µM, 100% = cells with rucaparib alone) is 0.708% (active); in test [10] (at 5 µM, OCI-P5x cells, without rucaparib) it was 6.42% (active).
For `COc1ccc(OC)c(-c2nnc3ccc(-c4ccc(OC)c(O[C@@H]5CCOC5)c4)nn23)c1`, the AC50 was 2.95 µM (active) in [1]; 26.4 µM (active) in test [2]; 7.43 µM (active) in test [3]; 14.8 µM (active) in test [4]; 2.63 µM (active) in test [5]; 11.8 µM (active) in test [6].
As for `CC(C)(F)C[C@H](N[C@@H](c1ccc(-c2ccc(S(C)(=O)=O)cc2)cc1)C(F)(F)F)C(=O)NC1(C#N)CC1`, the outcome in test [1], in test [2], in test [3], in test [4], in test [5] and in test [6] was inactive. For the same compound, the call in test [7] and in [8] was inactive.
Consider `OC[C@H]1OC(O)C[C@@H](O)[C@@H]1O` (stereo not given in full), for which the call in test [1], in [2], in [3], in test [4], in test [5] and in test [6] was inactive. Further, the compound was classed as inactive in [7] and in test [8].
